Compound activity (PubChem)
MITF TRPM1 inh: MITF TRPM1 promoter inhibition in SK-MEL-5 cells. SK-MEL-5 TRPM1 promoter luciferase, 24 h. inhibition, % at 12.5 µM. 330,000 tested, 0.83% active. AID 488899;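 active = mean inhibition across replicates of 60% or more, whatever share of single replicates reaches that level; inconclusive = some that reach 60%, reason not given; inactive = mean inhibition across replicates below 60%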
EWS-Fli block: blocks EWS/Fli oncoprotein-driven transcription; A673 NR0B1-luciferase reporter, viability-normalised; inhibition, % at 12.6 µM; 350,000 tested, 0.67% active; AID 651661;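 active = mean inhibition of at least 50% after viability correction, with every replicate also passing that limit; inconclusive = mean reaches 50% but only one of two replicates passes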;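 also: firefly luciferase signal divided by Alamar Blue viability fluorescence both relative to DMSO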
ABHD5-PLIN5 inh: inhibitors of human ABHD5-perilipin-5 interaction | Q00G26+Q8WTS1 | AID 602281 | 360,000 tested, 0.78% active | inhibition, % at 4 µM | Split G. princeps luciferase complementation, luminescence, 4 h;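 active = inhibition above the mean inhibition across every tested compound plus 3 SD, cut at about 22% in these data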;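 also: 0% = DMSO only wells and the 100% control is not disclosed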
Target sequence (Q00G26 whole entry, looked up): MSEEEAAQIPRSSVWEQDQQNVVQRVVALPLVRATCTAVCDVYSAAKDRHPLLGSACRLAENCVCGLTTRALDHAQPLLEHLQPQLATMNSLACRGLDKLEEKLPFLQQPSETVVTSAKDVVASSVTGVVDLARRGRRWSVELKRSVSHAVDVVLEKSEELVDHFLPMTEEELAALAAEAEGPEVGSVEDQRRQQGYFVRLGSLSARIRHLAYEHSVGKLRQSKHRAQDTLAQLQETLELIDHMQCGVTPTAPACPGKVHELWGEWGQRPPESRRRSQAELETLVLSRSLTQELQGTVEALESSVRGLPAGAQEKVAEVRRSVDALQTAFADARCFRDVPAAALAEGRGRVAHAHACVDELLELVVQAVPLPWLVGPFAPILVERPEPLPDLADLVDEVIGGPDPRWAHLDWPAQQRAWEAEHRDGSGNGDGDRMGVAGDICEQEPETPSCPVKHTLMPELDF
Target sequence (Q8WTS1 whole entry, looked up): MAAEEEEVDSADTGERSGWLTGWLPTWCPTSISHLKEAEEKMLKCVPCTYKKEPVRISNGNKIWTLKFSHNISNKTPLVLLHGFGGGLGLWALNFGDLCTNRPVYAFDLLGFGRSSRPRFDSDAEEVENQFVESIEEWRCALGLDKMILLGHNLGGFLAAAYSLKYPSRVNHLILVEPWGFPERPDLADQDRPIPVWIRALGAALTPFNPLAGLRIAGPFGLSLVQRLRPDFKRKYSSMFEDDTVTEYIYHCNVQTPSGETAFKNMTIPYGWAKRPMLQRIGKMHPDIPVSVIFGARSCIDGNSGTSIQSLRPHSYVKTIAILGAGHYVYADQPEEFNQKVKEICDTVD
Peg3 promoter: Peg3 promoter activity inhibition. HeLa PEG-Prom luciferase reporter, luminescence, overnight. inhibition, % at 20 µM. 360,000 tested, 1.7% active;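 active = inhibition of at least 50% at 20 µM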
Shn3 3UTR inh: reduces Shn3 3'UTR luciferase signal in osteoblasts; Clone20 osteoblast Shn3 3'UTR firefly luciferase, 24 h; inhibition, % at 12.5 µM; 360,000 tested, 0.52% active; AID 588674;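 active = mean inhibition of at least 75% with every replicate also reaching 75%; inconclusive = mean inhibition at least 75% but some replicate below; inactive = mean inhibition below 75%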;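 also: 0% = median of neutral control wells and 100% = pilot-screen positive control compound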
PAX8 inh HTS: inhibitors of PAX8 transcriptional activity in RMG-I cells | RMG-I TPO-luciferase reporter, SteadyGlo, 24 h | inhibition, % at 12.6 µM | 360,000 tested, 1.2% active;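 active = mean replicate inhibition at least 60% with every replicate also reaching 60%; inconclusive = only one of the two criteria is met; inactive = mean below 60% and not all replicates reaching 60%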;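 also: luciferase light reporting Pax8 driven TPO promoter activity; plate controls were median of neutral control wells for no effect and mitoxantrone controls for full effect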
* marks the source's active call; other numbers are inactive results. Sampled rows, rich in hits. Any-hit rate of the full collection: about 3%.

For C[C@H]1CN([C@@H](C)CO)C(=O)Cc2cc(NS(=O)(=O)c3ccc(Cl)cc3)ccc2O[C@H]1CN(C)Cc1ccc(C(F)(F)F)cc1 the results were EWS-Fli block -11 and PAX8 inh HTS -17.
`Cc1onc(C(=O)N2CCC(Cc3ccccc3)CC2)c1[N+](=O)[O-]` gave MITF TRPM1 inh 0, EWS-Fli block 59*, ABHD5-PLIN5 inh -5, Peg3 promoter -8, Shn3 3UTR inh -3 and PAX8 inh HTS inconclusive.
For CC(C)Cc1nnc(NC(=O)CCS(=O)(=O)c2ccc(Cl)cc2)s1 the results were MITF TRPM1 inh 7, ABHD5-PLIN5 inh 0, Peg3 promoter 15, Shn3 3UTR inh 2 and PAX8 inh HTS 71*.
CCCNC(=O)C[C@H]1CC[C@H]2[C@@H](COc3ccc(NC(=O)c4ccc5c(c4)OCO5)cc3C(=O)N2C)O1 was read as EWS-Fli block -6 and PAX8 inh HTS -23.
Screening C[C@@H]1CCCCO[C@@H](CN(C)C(=O)Nc2cccc3ccccc23)[C@@H](C)CN([C@H](C)CO)C(=O)c2cc(NC(=O)Nc3ccc(F)cc3)ccc2O1 returned EWS-Fli block 6 and PAX8 inh HTS 25.
`COc1ccc(Nc2nc(N)nc(CN3CCOCC3)n2)cc1` gave MITF TRPM1 inh 12, ABHD5-PLIN5 inh 0, Peg3 promoter 32 and Shn3 3UTR inh -39.
`COc1ccc(S(=O)(=O)Nc2ccc3c(c2)C(=O)N([C@H](C)CO)C[C@@H](C)[C@H](CN(C)C(=O)Nc2ccc4c(c2)OCO4)OCCCC[C@@H](C)O3)cc1` gave EWS-Fli block 7 and PAX8 inh HTS -2.
Screening CN1CCN(S(=O)(=O)c2ccc(Sc3nnnn3-c3ccccc3)c([N+](=O)[O-])c2)CC1 returned MITF TRPM1 inh 88*, EWS-Fli block -10, ABHD5-PLIN5 inh 5, Peg3 promoter 91*, Shn3 3UTR inh 87* and PAX8 inh HTS 9.
Screening Cc1cc(OCC(=O)Nc2ccncc2)ccc1Cl returned MITF TRPM1 inh 3, EWS-Fli block -15, ABHD5-PLIN5 inh 6, Peg3 promoter -10, Shn3 3UTR inh 59 and PAX8 inh HTS -6.
Screening COc1ccc(NC(=O)Nc2ccc3c(c2)C(=O)N([C@H](C)CO)C[C@H](C)[C@@H](CN(C)S(=O)(=O)c2cccs2)OCCCC[C@@H](C)O3)cc1 returned EWS-Fli block -2 and PAX8 inh HTS 5.
Screening C[C@H]1CN([C@@H](C)CO)C(=O)Cc2cc(NC(=O)CCN3CCOCC3)ccc2O[C@H]1CN(C)Cc1ccc(C(F)(F)F)cc1 returned EWS-Fli block 60* and PAX8 inh HTS -2.
O=C(N[C@@H]1C/C=C\C[C@@H](CC(=O)N(CCO)Cc2ccccc2)C(=O)NC[C@H](c2ccccc2)OC1=O)OCC1c2ccccc2-c2ccccc21 was read as MITF TRPM1 inh 6, EWS-Fli block 9, ABHD5-PLIN5 inh -5, Peg3 promoter 47, Shn3 3UTR inh 88* and PAX8 inh HTS 19.
Screening CN1CCN(C(=O)C[C@H]2CC[C@@H]3[C@H](COC[C@@H](O)CN3C(=O)C3CC3)O2)CC1 returned EWS-Fli block -2 and PAX8 inh HTS 10.
Screening COC(=O)c1cc(NC(=O)c2ccccc2)c(=O)oc1C returned MITF TRPM1 inh -5, EWS-Fli block -13, ABHD5-PLIN5 inh 9, Peg3 promoter -25, Shn3 3UTR inh -29 and PAX8 inh HTS -29.
Screening COc1cc([N+](=O)[O-])cc(/C=N/NC(=O)c2ccc(NC(=O)c3ccc(C)cc3)cc2)c1O returned MITF TRPM1 inh 72*, EWS-Fli block 29, ABHD5-PLIN5 inh -2, Peg3 promoter 47, Shn3 3UTR inh 62 and PAX8 inh HTS 30.
`CCC[C@H](CN[C@@H](CNC)[C@H](C)O)NCCc1ccc(OC)cc1` gave MITF TRPM1 inh -4, EWS-Fli block -7, ABHD5-PLIN5 inh -1, Peg3 promoter -3, Shn3 3UTR inh -17 and PAX8 inh HTS -11.
`CCCCCCCCCCCCCCCC[N+](C)(C)Cc1ccc(F)cc1` gave MITF TRPM1 inh 28, EWS-Fli block 43, ABHD5-PLIN5 inh 16, Peg3 promoter 105*, Shn3 3UTR inh inconclusive and PAX8 inh HTS 51.
Screening Cc1cc(C(=O)CCl)c(C)n1-c1c(C)n(C)n(-c2ccccc2)c1=O returned MITF TRPM1 inh 48, EWS-Fli block -13, ABHD5-PLIN5 inh 4, Peg3 promoter 60*, Shn3 3UTR inh 1 and PAX8 inh HTS 8.
